Measured values from PubChem BioAssay (NCI).
“And” between values parts separate entries of the source, which are not always exact repeats. Equal entries are not always repeated. About 83,000 compounds went through this panel and 20% of them were active in at least one assay; those are over-represented in the sample as a whole.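 How to read the values: 0–100, growth inhibition (40 = 60% inhibited); 0, no net growth; -100 to 0, cell death (-40 = 40% of starting cells died; -100 = all dead).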 The source made the active and inactive calls. Rule for the calls: active = growth percent below 10; inactive = the rest.

test system: HL-60(TB) leukemia; test: NCI-60 one-dose screen, 48 h (100 = growth as untreated, 0 = no growth, -100 = all killed); details: 10 µM unless noted

SMILES | growth
CCOc1ccc2nc3ccc(Cl)cc3nc2c1 | 63.7% (inactive)
C=C1C(=O)O[C@H]2[C@H]1CC/C(COC(=O)CCC(=O)OC/C1=C/CC[C@@]3(C)O[C@H]3[C@H]3OC(=O)C(=C)[C@@H]3CC1)=C\CC[C@@]1(C)O[C@@H]21 | -41.9% (active)
C=C1[C@@H](O)C[C@H]2C(C)(C)C[C@H](Cl)C[C@]2(C)[C@H]1C[C@H](O)[C@H]1CC(=O)NC1=O | -26% (active)
c1cc2ccc1CNCCN1CCNCc3ccc(cc3)Oc3ccc(cc3)CNCCN(CCNCc3ccc(cc3)O2)CCNCc2ccc(cc2)Oc2ccc(cc2)CNCC1 | -57.4% (active)
N#Cc1ccc(NC(=O)c2ccc3cccnc3c2O)cc1 | 4.59% (active)
CCCCCCNc1cc(C)nc2ccc(OC)cc12 | 63.3% (inactive)
CC(=O)N[C@H](C(=O)N[C@@H](CCCNC(=N)N)C(=O)N[C@@H](CCCCN)C(=O)N[C@@H](CCCNC(=N)N)C(=O)N[C@]1(C)CCC/C=C\CCC[C@@](C)(C(=O)N[C@@H](CC(C)C)C(=O)N[C@@H](CC(C)C)C(=O)N[C@@H](CCC(N)=O)C(=O)N[C@@H](CCC(=O)O)C(=O)N[C@@H](CCCNC(=N)N)C(=O)N[C@@H](CCC(=O)O)C(=O)N[C@@H](CC(C)C)C(=O)N[C@H](C(=O)N[C@@H](CCC(=O)O)C(N)=O)C(C)C)NC(=O)[C@H](CCCNC(=N)N)NC(=O)[C@H](CC(C)C)NC1=O)C(C)C | 104% (inactive)
COc1cc(-c2nn(C)nc2-c2cc3ccccc3s2)cc(OC)c1OC | -3.84% (active)
Cc1nc2c(=O)[nH]c(=S)[nH]c2[nH]c1=O | 75.3% (inactive) and 96.3% (inactive)
COc1ccc(-c2cn(-c3cccc(C(=O)/C=C/c4ccc(O)c(OC)c4)c3)c(=O)[nH]2)cc1 | -2.62% (active)
CSc1nc2c(c(=O)[nH]1)N=C1c3ccccc3C(=O)C1C(c1ccccc1)N2 (stereo unspecified) | -34.8% (active)
O=S(=O)(Nc1ccc(Cl)cc1Cl)c1ccc(-c2cnc(C3CC3)o2)cc1 | -0.119% (active)
Oc1c(Cl)cc(Cl)c(Cl)c1CNCCNCc1c(O)c(Cl)cc(Cl)c1Cl | -10.5% (active)
Nc1ccc(S(=O)(=O)c2ccc(Cl)cc2)cc1 | 100% (inactive)
Cc1ccc(-c2nnc(COc3ccc(-c4nnc(N)s4)cc3)o2)cc1 | 96.4% (inactive)
CCN(CC)CCC(=O)c1cccc2ccccc12 | 102% (inactive)
COc1cccc2c1C(=O)c1c(O)c3c(c(O)c1C2=O)C[C@@](O)(C(=O)CO)C[C@@H]3OC1CC(OC(C)=O)C(OC(C)=O)C(C)O1 (stereo partly specified) | -40% (active)
CC(C)(C)c1ccc(Cn2cc(CSc3nc4ccccc4s3)nn2)cc1 | 93.7% (inactive)
CCn1c(SCC(=O)c2ccc(Br)cc2)nnc1-c1ccncc1 | 103% (inactive)
CCC(=C(c1ccc(OCCN2CCCCC2)cc1)c1ccc(OCCN2CCCCC2)cc1)c1ccc(Cl)cc1 | -62.4% (active)
Cn1ccc2c(c1=O)C(=O)c1nccc3c1c-2nc1ccccc13 | -67.4% (active)
C=C(C)[C@@H]1CC[C@]2(C)[C@H](CC=C3[C@@H]4[C@H](C)[C@@H](C)CC[C@]4(CO)CC[C@]32C)[C@@]1(C)CCCN | -45.2% (active)
COc1ccc(COC=O)cc1 | 103% (inactive)
Cc1c[n+](Cc2ccc3ccccc3c2)cn1Cc1ccc2ccccc2c1 | -56.3% (active)
O[C@@H]1Cc2ccc3ccccc3c2N[C@H](c2ccoc2)C1 | 105% (inactive)
COc1ccc2c(NCCCCCCCCNc3c4ccccc4nc4cc(OC)ccc34)c3ccccc3nc2c1 | -92.3% (active)
